By inhibition is commonly meant the share of the control response that was lost under treatment.

Each structure is given as a SMILES string. For part of these data: Measured potencies and affinities stand elsewhere. Activity calls are given as the source filed them.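 The calls were made as follows, unless noted: active = compound raising the membrane signal above positive-control mean plus 3 SD in both repeats, and a primary screen hit; inactive = the rest.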

In test [1] the test system is TRPC4 beta (transient receptor potential cation channel C4), mouse. Put plainly: activators of mouse TRPC4 channel, confirmation, cell-based, Fluo4 calcium, HEK293 TRPC4beta/mu-opioid, duplicates, 10 µM (AID 2426;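 active = fluorescence ratio normalized to control raised more than 50% in primary screen plus both repeat runs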;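 as to activation: percent rise of integrated ratio over buffer wells lacking compound which define 0%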). The settings on record: Fluo4 calcium fluorescence, at 10 µM; active compounds read high.
Test [2] has as its system transient receptor potential cation channel C4 beta (TRPC4), mouse. In words: activators of mouse TRPC4 channel, confirmation, cell-based, second round, Fluo4, HEK293 TRPC4beta/mu-opioid, 1 µM (AID 2461;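 active = primary screen active and over 50% activation in each of two duplicate runs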;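 as to activation: 0% = wells without test compound as baseline of integrated fluorescence ratio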). The settings on record: Fluo4 calcium fluorescence, at 1 µM; active compounds read high.
The subject of test [3] is TRPC4 (transient receptor potential cation channel C4 beta), mouse. Put plainly: positive allosteric modulators of mouse TRPC4, confirmation, cell-based, second round, Fluo-4, HEK293 TRPC4beta/mu-opioid, 1 µM (AID 2554;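 active = primary screen hit whose fluorescence ratio, in both repeats, exceeds the weak agonist control mean by 3 SD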). Conditions: DAMGO EC20, Fluo-4 calcium flux, at 1 µM; active compounds read high. On the technique in general: Calcium assays in cells follow changes in intracellular calcium, usually with a dye or a luminescent sensor.

The subject of test [4] is TRPC4 beta (transient receptor potential cation channel C4), mouse. Put plainly: positive allosteric modulators of mouse TRPC4, confirmation, cell-based, Fluo-4, HEK293 TRPC4beta/mu-opioid (AID 2555;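 active = primary screen hit whose calcium fluorescence ratio, in both repeats, exceeds the weak agonist control mean by 3 SD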). Conditions: DAMGO EC20, Fluo-4 calcium flux, at 10 µM; active compounds read high.
The target in test [5] is Short transient receptor potential channel 4 (Mus musculus) (UniProt Q9QUQ5). Put plainly: inhibitors of mouse TRPC4 channel, confirmation, cell-based, Fluo4, HEK293 TRPC4beta/mu-opioid (AID 2636;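 active = calcium signal cut by more than 3 SD below the full-agonist control yet still positive, in both repeats and the earlier primary screen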). The settings on record: DAMGO, Fluo4 calcium flux, at 10 µM; active compounds read high.
Short transient receptor potential channel 4 (Mus musculus), sequence (Q9QUQ5 whole entry, looked up): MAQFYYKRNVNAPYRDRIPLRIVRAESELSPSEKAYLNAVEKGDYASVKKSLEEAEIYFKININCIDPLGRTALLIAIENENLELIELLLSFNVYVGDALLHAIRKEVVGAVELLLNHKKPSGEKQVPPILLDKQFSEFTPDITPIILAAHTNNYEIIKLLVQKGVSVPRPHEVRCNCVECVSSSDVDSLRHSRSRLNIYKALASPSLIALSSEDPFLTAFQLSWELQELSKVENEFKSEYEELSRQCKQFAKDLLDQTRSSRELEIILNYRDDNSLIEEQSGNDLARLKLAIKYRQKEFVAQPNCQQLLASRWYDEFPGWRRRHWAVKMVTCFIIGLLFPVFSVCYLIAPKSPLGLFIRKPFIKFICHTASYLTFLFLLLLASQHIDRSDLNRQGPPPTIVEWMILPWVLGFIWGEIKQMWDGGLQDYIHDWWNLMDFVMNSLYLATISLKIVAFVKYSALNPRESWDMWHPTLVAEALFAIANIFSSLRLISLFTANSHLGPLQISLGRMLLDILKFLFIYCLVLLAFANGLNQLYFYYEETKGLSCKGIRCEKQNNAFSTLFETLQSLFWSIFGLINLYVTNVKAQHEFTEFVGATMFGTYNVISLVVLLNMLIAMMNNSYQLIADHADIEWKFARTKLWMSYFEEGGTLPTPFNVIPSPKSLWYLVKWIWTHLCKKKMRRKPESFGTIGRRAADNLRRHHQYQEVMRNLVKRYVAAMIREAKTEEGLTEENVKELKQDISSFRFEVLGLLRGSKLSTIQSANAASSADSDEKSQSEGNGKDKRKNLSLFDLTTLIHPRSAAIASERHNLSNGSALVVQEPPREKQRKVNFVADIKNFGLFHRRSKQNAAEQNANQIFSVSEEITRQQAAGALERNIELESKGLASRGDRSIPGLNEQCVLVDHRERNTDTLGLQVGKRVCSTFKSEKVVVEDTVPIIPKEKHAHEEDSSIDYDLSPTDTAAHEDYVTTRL
The target is the same in test [6]. Put plainly: inhibitors of mouse TRPC4 channel, confirmation, cell-based, second round, Fluo4, HEK293 TRPC4beta/mu-opioid, 1 µM (AID 2637;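 active = calcium signal ratio cut to more than 3 SD under the fully stimulated control mean yet still positive, in both repeats and the primary screen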). Conditions: Fluo4 calcium flux, DAMGO, at 1 µM; active compounds read high.
Test [7] shares this target. Put plainly: TRPC4 positive allosteric modulators, dose response, cell-based, HEK293 TRPC4/mu-opioid, Fluo-4 calcium, EC20 DAMGO (AID 434941;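 active = earlier screen potentiator hit that boosts the TRPC4 ion channel at some dose, with a dose response; inactive = no potentiation, no dose response, or not a prior hit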;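 also: calcium entry triggered by an EC20 dose of DAMGO at the co-expressed mu-opioid receptor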).
Test [8] has the same target. Put plainly: mouse TRPC4 channel inhibitors, dose response, cell-based, HEK293 TRPC4/mu-opioid, Fluo-4 calcium (AID 434942;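 active = primary screen inhibitor hit that blocks the TRPC4 channel at some tested dose, yielding a dose curve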).
The target of test [9] is Short transient receptor potential channel 6 (Mus musculus) (UniProt Q61143). In words: inhibition of mouse TRPC6 channel, confirmation, selectivity assay for TRPC4 inhibitor project, cell-based, HEK293, membrane potential dye, duplicate (AID 434948;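 active = active in primary screen and both duplicates, each dropping signal beyond three positive-control SD with fluorescence still positive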). Conditions: HEK293 TRPC6, membrane potential dye fluorescence, at 10 µM, stimulated with maximal-effect acetylcholine; active compounds read high.
Short transient receptor potential channel 6 (Mus musculus), sequence (Q61143 whole entry, looked up): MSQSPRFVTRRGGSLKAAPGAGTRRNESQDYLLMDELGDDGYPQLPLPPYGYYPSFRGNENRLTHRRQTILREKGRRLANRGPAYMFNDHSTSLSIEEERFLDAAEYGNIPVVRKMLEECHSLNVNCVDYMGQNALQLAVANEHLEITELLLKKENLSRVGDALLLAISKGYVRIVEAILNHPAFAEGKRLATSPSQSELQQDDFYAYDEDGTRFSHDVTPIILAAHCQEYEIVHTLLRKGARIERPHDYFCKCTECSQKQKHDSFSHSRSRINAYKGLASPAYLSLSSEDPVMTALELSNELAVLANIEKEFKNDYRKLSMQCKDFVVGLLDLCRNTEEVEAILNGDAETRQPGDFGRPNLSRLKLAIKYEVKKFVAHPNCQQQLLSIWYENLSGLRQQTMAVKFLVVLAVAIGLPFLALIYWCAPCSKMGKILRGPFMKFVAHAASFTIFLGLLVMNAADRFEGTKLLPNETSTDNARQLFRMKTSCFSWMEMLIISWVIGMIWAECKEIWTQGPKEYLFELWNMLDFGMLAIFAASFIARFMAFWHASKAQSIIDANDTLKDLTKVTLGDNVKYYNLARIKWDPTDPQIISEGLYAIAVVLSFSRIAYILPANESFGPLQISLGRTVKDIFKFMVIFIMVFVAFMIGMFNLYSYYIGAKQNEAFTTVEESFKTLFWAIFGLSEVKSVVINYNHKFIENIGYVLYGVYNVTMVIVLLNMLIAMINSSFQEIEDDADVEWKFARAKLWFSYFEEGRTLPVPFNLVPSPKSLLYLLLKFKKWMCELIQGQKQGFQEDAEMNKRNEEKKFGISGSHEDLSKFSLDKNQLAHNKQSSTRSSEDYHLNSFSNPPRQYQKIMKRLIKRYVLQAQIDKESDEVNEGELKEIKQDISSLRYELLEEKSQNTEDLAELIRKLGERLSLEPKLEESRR

Test [10] shares this target. Put plainly: activation of mouse TRPC6 channel, confirmation, selectivity assay for TRPC4 activator project, cell-based, HEK293, membrane potential dye, duplicate (AID 434950;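 active = membrane potential signal rise above negative control mean plus 3 SD in both duplicates, also active in the earlier TRPC4 screen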;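 as to activation: 0% = buffer only wells and 100% = acetylcholine maximal-effect wells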). Conditions: HEK293 TRPC6, membrane potential fluorescence, at 10 µM; active compounds read high.
Test [11] has the same target. Put plainly: TRPC6 potentiation by TRPC4 potentiator hits, confirmation, selectivity assay for TRPC4 potentiator project, HEK293 cells, membrane potential dye, duplicate (AID 434952). Conditions: HEK293 TRPC6, membrane potential dye fluorescence, at 10 µM, maximal acetylcholine added after compound; active compounds read high.
The target in test [12] is Short transient receptor potential channel 4 (Mus musculus) (UniProt Q9QUQ5). Put plainly: calcium flux activators in TRPC4/5HT1a cells, counter-screen for TRPC4 activator project, cell-based, second counter screen, HEK293 TRPC4/5HT1a, Fluo-4 (AID 434977;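 active = calcium signal rise above buffer-control mean plus 5 SD in both duplicates, and also a hit in the primary screen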;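 as to activation: plate controls were assay buffer for no effect and maximal serotonin response for full effect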). The settings on record: Fluo-4 calcium flux, at 10 µM; active compounds read high.
Test [13] in a line: calcium flux inhibitors in TRPC4/5HT1a cells, confirmation, counter-screen for TRPC4 inhibitor project, cell-based, second counter screen, HEK293 TRPC4/5HT1a, Fluo-4 (AID 434978;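 active = primary screen active whose calcium signal fell more than 3 SD beyond the full-serotonin control mean in both duplicate plates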;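 also: serotonin given first at submaximal then at maximal dose after compound preincubation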). Conditions: Fluo-4 calcium flux, at 10 µM, serotonin added to trigger calcium flux; active compounds read high.
For test [14], the system named is TRPC4 (mouse), co-expressed with 5HT1a in HEK293. In words: calcium flux potentiators in TRPC4/5HT1a cells, confirmation, counter-screen for TRPC4 potentiator project, cell-based, second counter screen, HEK293 TRPC4/5HT1a, Fluo-4 (AID 434979;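 active = signal rise over 3 SD above mean of control wells given weak agonist, in both repeats and first screen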). Conditions: Fluo-4 calcium flux, at 10 µM, serotonin added at its EC20 dose; active compounds read high.
Test [15] in a line: calcium flux activation in mu-opioid HEK293 cells, confirmation, counter-screen for TRPC4 activator project, cell-based, HEK293 mu-opioid receptor line (AID 449723;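 active = hit in primary screen, with calcium signal over 5 SD above buffer well mean in both duplicates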;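 also: counter screen cells carry the mu-opioid receptor alone and lack TRPC4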). Conditions: Fluo-4 calcium fluorescence, at 10 µM; active compounds read high.
A short description of test [16]: calcium flux enhancement in mu-opioid HEK293 cells, confirmation, counter-screen for TRPC4 allosteric potentiator project, cell-based, HEK293 mu-opioid receptor line (AID 449724;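 active = calcium signal rise more than 3 SD above the low-dose agonist control mean, in both duplicate plates and the primary screen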;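 also: HEK293 cells carrying mu-opioid receptor only with no TRPC4 channel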). The settings on record: Fluo-4 calcium flux, at 10 µM, compound added before EC20 DAMGO stimulus; active compounds read high.

As to `COc1ccc(C(CNC(=O)c2ccc3c(c2)OCCO3)N(C)C)cc1` (stereo not given), the activation was 153% (active) in test [1], 123% (active) in [2] and 49% (active) in test [10]. Also, the outcome in [3], in test [4], in test [5], in test [6], in test [7] and in [8] was inactive. The outcome in [9], in [11], in test [12], in test [13], in test [14] and in [15] was inactive. Besides, in test [16], the outcome was inactive.

`COc1ccc(C(CCNCc2ccc(N(C)C)cc2)c2ccccc2)cc1` (stereo not given): the activation in [1] is 165% (active); in [12], 26.5% (active). In addition, the result in [2], in test [3], in test [4], in [5], in [6] and in test [7] was inactive. Further, the result in test [8], in [9], in test [10], in [11], in test [13] and in test [14] was inactive. The outcome in test [15] and in test [16] was inactive.

Consider `CCn1c(CN2CCN(Cc3ccc(C)cc3)C(CCO)C2)nc2ccccc21` (stereo not given), for which the activation in [1] was 129% (active); in test [2] it was 73% (active); in test [10], 61.5% (active); in test [12], 32.4% (active). In addition, the result in test [3], in test [4], in test [5], in test [6], in [7] and in [8] was inactive. The compound was classed as inactive in [9], in test [11], in test [13], in [14], in test [15] and in [16].

As for `CC1CN(C)C(C)c2c1oc1ccc(N)cc21` (stereo not given), the activation was 226% (active) in test [1] and 73% (active) in test [2]. The result in test [3], in test [4], in test [5], in [6], in test [7] and in test [8] was inactive. Besides, the compound was classed as inactive in [9], in [10], in [11], in [12], in test [13] and in test [14]. For the same compound, the outcome in [15] and in test [16] was inactive.

For `CC(=O)n1cc([C@H]2C=C(C(=O)NCc3ccccc3)O[C@@H](OCc3ccc(CO)cc3)C2)c2ccccc21`, the result in [1], in [2], in test [3], in test [4], in [5] and in [6] was inactive. The result in test [7], in [8], in [9], in test [10], in [11] and in [12] was inactive. The outcome in [13], in test [14], in [15] and in test [16] was inactive.

In the case of `COc1ccc2nc(SCCN(C)C)[nH]c2c1`, the activation is 108% (active) in test [1], 87% (active) in test [2] and 35.7% (active) in [12]. The outcome in [3], in test [4], in [5], in [6], in [7] and in test [8] was inactive. The result in [9], in [10], in test [11], in [13], in [14] and in test [15] was inactive. The result in [16] was inactive.

Regarding `O=C(c1sc2ccccc2c1Cl)N(Cc1ccccc1)C1CCS(=O)(=O)C1` (stereo not given), the result in [1], in test [2], in [3], in [4], in test [5] and in test [6] was inactive. Also, the outcome in test [7], in test [8], in test [9], in test [11], in test [12] and in test [13] was inactive. Besides, the result in test [14], in [15] and in test [16] was inactive. The activation in test [10] is 36% (active).

`O=C(NC1CC1)C1=C[C@H](c2csc3ccccc23)C[C@H](OCc2ccc(CO)cc2)O1`: the outcome in test [1], in test [2], in test [3], in test [4], in test [5] and in test [6] was inactive. The outcome in test [7], in test [8], in test [9], in test [11], in test [12] and in test [13] was inactive. For the same compound, the result in test [14], in [15] and in test [16] was inactive. In addition, the activation in [10] is 35.5% (active).

Take `CN(C)CCCN(C(=O)c1ccc(S(=O)(=O)N2CCc3ccccc32)cc1)c1nc2ccc(F)cc2s1`: the activation in test [1] is 79% (active). Besides, the outcome in [2], in [3], in test [4], in test [5], in test [6] and in test [7] was inactive. Further, the outcome in [8], in test [9], in test [10], in test [11], in test [12] and in test [13] was inactive. Besides, the result in test [14], in test [15] and in [16] was inactive.

With `Cc1ccc(-n2cc(CNC(C)c3cnn(C)c3)c(-c3ccc(F)cc3)n2)cc1` (stereo not given), the activation in test [1] was 232% (active); in [2], 103% (active); in test [10] it was 33% (active); in [12], 5.72% (active). Further, the result in test [3], in test [4], in test [5], in test [6], in [7] and in test [8] was inactive. Further, the compound was called inactive in [9], in test [11], in test [13], in test [14], in test [15] and in test [16].

Consider `Nc1c(C(=O)c2ccccc2)sc2nsc(SCCN3CCCC3)c12`, for which the activation in test [1] was 89% (active); in [10], 410% (active); in [12] it was 93% (active); in test [15] it was 84.3% (active). For the same compound, the result in [2], in test [3], in test [4], in test [5], in test [6] and in test [7] was inactive. Moreover, the result in test [8], in [9], in [11], in [13], in test [14] and in test [16] was inactive.

`Fc1ccc(-n2cc(CNCCc3cccnc3)c(-c3ccccc3Cl)n2)cc1`: the activation in [1] is 153% (active); in [10], 31% (active). Further, the outcome in [2], in test [3], in test [4], in [5], in [6] and in test [7] was inactive. Further, the result in [8], in [9], in test [11], in [12], in test [13] and in test [14] was inactive. The outcome in test [15] and in [16] was inactive.

For the compound `COc1ccccc1/C=C/CN1CCCC(CCC(=O)NCc2ccccc2F)C1` (stereo not given), the activation is 98% (active) in test [1], 51% (active) in test [2], 44% (active) in test [10] and 32.5% (active) in test [12]. Besides, the outcome in [3], in test [4], in test [6], in test [7], in [8] and in [9] was inactive. Besides, the result in [11], in [13], in [14], in [15] and in [16] was inactive. In addition, the inhibition in test [5] was 53% (active).

As to `CN(C)C(CNC(=O)NC1CCCCC1)c1cccnc1` (stereo not given), the values for the activation in [1], in test [2] and in test [10] were 79% (active), 98% (active) and 29.5% (active), respectively. For the same compound, the outcome in test [3], in test [4], in test [5], in [6], in test [7] and in test [8] was inactive. Besides, the call in test [9], in [11], in test [12], in test [13], in test [14] and in [15] was inactive. Besides, the outcome in test [16] was inactive.

As to `O=C(Nc1ccncc1)c1ccc(Cl)c(S(=O)(=O)N2CCc3ccccc32)c1`, the activation is 108% (active) in [1] and 17.7% (active) in [12]. Further, the result in test [2], in test [3], in test [4], in test [5], in [6] and in [7] was inactive. For the same compound, the result in [8], in test [9], in test [10], in test [11], in test [13] and in test [14] was inactive. Also, the result in [15] and in test [16] was inactive.

The values above are taken from PubChem BioAssay.
